Data published in PubChem BioAssay AID435003 (Sanford-Burnham Center for Chemical Genomics, 2010).
Screen size: about 330,000 compounds; about 1,700 (0.52%) were called active. No stated cut-off is given here; in the data, active means inhibition above about 50%; inactive means the rest. The sample as a whole holds a higher share of actives than the screen did.

Test: inhibitors of induced NF-kB luciferase reporter, primary screen, TCR NF-kB activation inhibitor project, cell-based, luminescence, uHTS (AID 435003)
Settings: Jurkat, PMA/ionomycin-induced NF-kB luciferase reporter, at 4 µM, active compounds read high

| Structure (SMILES) | inhibition |
| --- | --- |
| C/C=C(\C)C(=O)N1CC2(CC(c3cccc(NC(=O)CCCCC)c3)=NO2)C[C@@H]1C(N)=O (stereo partly drawn) | 2.26% (inactive) |
| COc1ccc(CNC(=O)C2CCN(S(C)(=O)=O)CC2)cc1 | 11.1% (inactive) |
| O=C(c1ccc(Cl)s1)N(Cc1nnc(-c2ccccc2Cl)o1)C1CC1 | -18.3% (inactive) |
| CCCCCCCCn1c2c(c(=N)c3c1CCC3)CCCC2 | 89.5% (active) |
| COc1ccc(NC(=O)c2nc(-n3nc(C)cc3C)ccc2Cl)cc1Cl | -8.27% (inactive) |
| CCOc1ccccc1CNS(=O)(=O)c1cc(-c2cc(C)no2)ccc1C | 18% (inactive) |
| Cc1nc2ccccc2nc1N/N=C/c1ccc(O)cc1O | 20.4% (inactive) |
| CCOC(=O)c1ccc(NC(=O)Cc2cccs2)cc1 | -42.6% (inactive) |
| COCCNC(=O)c1ccc(Cn2c(SCC(=O)NCC3CCCO3)nc3ccc(Br)cc3c2=O)cc1 (stereo not drawn) | 23.7% (inactive) |
| CC(C)(C)Nc1c(-c2cccs2)nc2ccccn12 | -10.6% (inactive) |
| Cc1ccc(S(=O)(=O)N2CCCCC2)cc1NC(=O)CCNC(=O)c1ccccc1 | 1.31% (inactive) |
| CCc1ccc(NC(=O)Cn2nnc(C(=O)NCc3ccc(OC)cc3)c2N)cc1 | 13.8% (inactive) |
| Cc1ccc2c(c1)N(CC(=O)NCCCN1CCCCC1)C(=O)c1cccnc1O2 | -8.41% (inactive) |
| Cc1ccc2[nH]c(=O)c(CC(=O)O)c(-c3ccccc3)c2c1 | -0.374% (inactive) |
| Cc1ccc(-n2c(C)cc(/C=N/Nc3ccc([N+](=O)[O-])cn3)c2C)c(C)c1 | 15.1% (inactive) |
| O=C(Nc1cccc(S(=O)(=O)N2CCCC2)c1)c1cncc(Br)c1 | 1.27% (inactive) |
| Cn1c(-c2ccc(C(F)(F)F)cc2)cc2onc(-c3ccccc3)c2c1=O | -242% (inactive) |
| CC1CCN(c2ccc(C(=O)NCc3ccc4c(c3)OCO4)cc2[N+](=O)[O-])CC1 | -1.58% (inactive) |
| COc1cc(/C=C/C(=O)Nc2ccc(OC)c(S(=O)(=O)N3CCOCC3)c2)ccc1OCC#N | 6.61% (inactive) |
| CCCNC(=O)OC[C@H]1O[C@H](CCO/N=C/[C@@H](NS(=O)(=O)c2ccc(C)cc2)[C@H](C)/C=C/CC(=O)OC)C=C[C@@H]1Oc1ccc(OC)cc1 | 8.93% (inactive) |
| Cn1nccc1C(=O)NC1CCCc2c1cnn2-c1ccc(F)cc1F (stereo not drawn) | 71% (active) |

| Structure (SMILES) | inhibition |
| --- | --- |
| Cc1ccc(O)c(NC(=S)NC(=O)COc2ccc(Br)cc2)c1 | 14.2% (inactive) |
| CCC(C)NC(=O)C1c2ccccc2C(=O)N1Cc1ccccc1 (stereo not drawn) | -0.632% (inactive) |
| O=S(=O)(c1ccc(Sc2nnc3ccccn23)nc1)N1CCOCC1 | -12% (inactive) |
| CCOc1ccc(NC(=O)CCS(=O)(=O)c2ccc3c(c2)CCCN3C(=O)CC)cc1 | -12% (inactive) |
| CC1(C)CN(c2ccc(-c3ccnc4ncnn34)cc2)C1=O | -3.78% (inactive) |
| CC[C@]1(O)CC2CN(CCc3c([nH]c4ccccc34)[C@@](C(=O)OC)(c3cc4c(cc3OC)N(C=O)[C@H]3[C@@](O)(C(=O)OC)[C@H](OC(C)=O)[C@]5(CC)C=CCN6CC[C@]43[C@@H]65)C2)C1 (stereo partly drawn) | 71.2% (active) |
| CCCNC(=O)c1cnc(-c2ccccc2)nc1-c1ccccc1 | 17.2% (inactive) |
| CCCOc1ccccc1C1CC(=O)Nc2cc3c(cc21)OCO3 (stereo not drawn) | 58.3% (active) |
| CCOc1ccccc1OCCCNCc1ccccc1 | -8.28% (inactive) |
| CC(C)(C)NS(=O)(=O)CC12CCC(CC1=O)C2(C)C (stereo not drawn) | -14% (inactive) |
| COc1ccccc1CCNC(=O)C(=O)NCCC1CCCCN1S(=O)(=O)c1cccs1 (stereo not drawn) | 11.1% (inactive) |
| CCn1c(/C=C/c2ccc([N+](=O)[O-])o2)nc2ccccc2c1=O | 54.7% (active) |
| CCC(C)n1[nH]c(=O)cc1N (stereo not drawn) | 6.5% (inactive) |
| CCSC1=C(C#N)C(=O)n2c1cc1c2CCCC1 | 3.71% (inactive) |
| COc1ccc(C2=Nn3c(nnc3-c3ccccc3OC)SC2)cc1OC1CCCC1 | 57.3% (active) |
| Cc1ccc(C)c(NS(=O)(=O)c2cc(Br)cnc2N)c1 | -1.35% (inactive) |
| Cc1cc(C)n(-c2ccc(C(=O)O)cc2[N+](=O)[O-])n1 | -2.8% (inactive) |
| CCOc1ccccc1N1CCN(C(=O)COc2ccc3c(C)cc(=O)oc3c2)CC1 | 26.6% (inactive) |
| Cc1cc(C)cc(NC(=O)N2CCC(NC(=O)c3ccc(F)cc3)CC2)c1 | -8.05% (inactive) |
| COc1ccccc1N1CCN(C(=O)c2cc(=O)c3cc(C)ccc3o2)CC1 | 19.9% (inactive) |
| COc1ccc2cc1Oc1ccc(cc1)C[C@H]1c3cc(c(OC)cc3CCN1C)Oc1c(O)c(OC)cc3c1[C@H](C2)N(C)CC3 | 81.7% (active) |

| Structure (SMILES) | inhibition |
| --- | --- |
| CC/C(=N\NC(=O)c1c(C)nc2ccccn12)c1ccc(Cl)cc1 | -10.6% (inactive) |
| COc1ccc(-c2c(NC(=O)c3ccco3)oc3ccc(Cl)cc3c2=O)cc1 | -5.27% (inactive) |
| Cc1ccc(-n2ncc3c2CC(C)(C)CC3NC(=O)Cc2c(C)noc2C)cc1 (stereo not drawn) | 50.6% (active) |
| Cc1c(/C=N/N2C(=O)C3C4C=CC(C4)C3C2=O)c2ccccc2n1C (stereo not drawn) | -10.4% (inactive) |
| Cc1cc(C(=O)NC2CCCc3c2cnn3-c2cccc(C)c2C)c(C)o1 (stereo not drawn) | 29.7% (inactive) |
| COc1ccc(CS(=O)/C(Cl)=C(/Cl)C(=O)Nc2ccc(OC)nc2)cc1 (stereo not drawn) | 99.4% (active) |
| COC(=O)C1=C(C(=O)OC)[C@@H]2N(C)c3ccccc3[C@@]23C[C@@H](C(=O)OC)N(C(=O)c2ccco2)C3=N1 | 18.3% (inactive) |
| COc1cc(N=Cc2c(O)[nH]c3ccccc23)cc(OC)c1OC | 76.1% (active) |
| O=C(CSc1ncnc2c1oc1ccccc12)NC1CCCC1 | -16.7% (inactive) |
| COc1cc(CC(=O)Nc2nc(-c3ccc(F)c(F)c3)cs2)cc(OC)c1OC | 49.7% (inactive) |
| COc1ccc(C2=NN(c3nc4ccccc4s3)C(=O)C2)cc1 | -52% (inactive) |
| COc1ccc(NC(=O)CN2C(=O)COc3ccc(S(=O)(=O)N4CCOCC4)cc32)c(OC)c1 | 0.923% (inactive) |
| CCOC(=O)[C@H]1[C@H]2COc3ccc(OC)cc3[C@@H]2N2C(=O)c3ccc(F)cc3NC(=O)[C@@]12C | -10.9% (inactive) |
| COc1cc(NS(=O)(=O)c2ccc(NC(=O)c3ccc([N+](=O)[O-])cc3)cc2)ncn1 | 14.9% (inactive) |
| Cc1nnc(N/N=C/c2ccccn2)[nH]c1=O | 58.1% (active) |
| Cc1onc(-c2ccc(Cl)cc2)c1-c1ccnn1S(=O)(=O)c1ccc(Cl)cc1 | 9.53% (inactive) |
| CCCC(C(=O)NC1CCCC1)N(C(=O)Cn1nnc(-c2ccc(C)o2)n1)c1cccc(O)c1 (stereo not drawn) | 7.15% (inactive) |
| O=[N+]([O-])c1ccccc1S(=O)(=O)Nc1cccc2cccnc12 | 70.3% (active) |
| O=C(c1ccc(OC2CCN(C(=O)c3cccnc3)CC2)cc1)N1CCCCCC1 | -2.83% (inactive) |
| O=c1oc2ccccc2cc1-c1cn(-c2ccccc2)c(=S)[nH]1 | 85.2% (active) |
| O=C(Nc1ccccc1C(=O)N1CCOCC1)c1ccc(CSc2ccccc2)cc1 | -0.886% (inactive) |
